Measured values from PubChem BioAssay (EPA / NIEHS).
The source made the active and inactive calls. How the source made its calls: active means hit-call score of the fitted dose curve at least 0.9, where 1 is the maximum; inactive means score below 0.9.

What was measured:
[1] = CEETOX_H295R_TESTO: CeeTox H295R High-throughput Steroidogenesis Assay for Testosterone (TESTO) (AID 2283457); conditions: actives raise or lower the signal;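 on AC50: cells exposed to chemicals for 48 h before medium collection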
Method in brief: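 Testosterone secreted into the medium over 48 h by H295R cells (maximum passage 10) was quantified by LC-MS/MS after MTBE extraction. Fitted in both directions against DMSO, with concentrations diluted until MTT viability was ≥70%.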

[2] = read-out: Cyclin D2 (CCND2), CCND2 (gene 894); test: LTEA_HepaRG_CCND2: Life Technologies and Expression Analysis (LTEA) Assay for Cyclin D2 (CCND2) using HepaRG (AID 2283449); conditions: mRNA level, 48 h; actives raise or lower the signal;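 further: CCND2 transcript measured by TaqMan qRT-PCR and normalised to three housekeeping genes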
Method in brief: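 HepaRG, 48 h dosing, 8-pt half-log curve from 100 uM, 0.5% DMSO; duplicate wells. Readout: CCND2 transcript by microfluidic qRT-PCR, housekeeping-normalised; bidirectional fit vs DMSO baseline.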

[3] = read-out: Cyclin Dependent Kinase Inhibitor 1A (CDKN1A), CDKN1A (gene 1026); test: LTEA_HepaRG_CDKN1A: Life Technologies and Expression Analysis (LTEA) Assay for Cyclin Dependent Kinase Inhibitor 1A (CDKN1A) using HepaRG (AID 2283450); conditions: mRNA level, 48 h; actives raise or lower the signal
Experimental: LTEA_HepaRG is a cell based, multiplexed-readout assay that uses HepaRG, a human liver cell line, with measurements taken at 48 hours after chemical dosing on a 96-well plate.LTEA_HepaRG_CDKN1A is one of 102 assay component(s) measured in the LTEA HepaRG cell culture assay. It is a marker of Cell proliferation, survival, death.Data from the assay component LTEA_HepaRG_CDKN1A was analyzed into 1 endpoint. This assay endpoint, LTEA_HepaRG_CDKN1A, was analyzed with bidirectional fitting relative to DMSO as the negative control and baseline of activity. Using a type of inducible reporter, measures of mRNA induction for gain or loss-of-signal activity can be used to understand regulation of transcription factor activity. To generalize the intended target to other relatable targets, this assay endpoint is annotated to the cell cycle intended target family, where the subfamily is Cell proliferation, survival, death.
A total of 1060 chemcials from the ToxCast library were tested in eight-point concentration-response experiments. […] Fluidigm's 96.96 Dynamic ArrayTM (Fluidigm, Amsterdam, the Netherlands) technology was used for gene expression analyses by quantitative reverse transcription polymerase chain reaction (qRT-PCR, performed by Quintiles/Expression Analysis, Durham, NC)89. […]

[4] = read-out: Cyclin D1 (CCND1), CCND1 (gene 595); test: LTEA_HepaRG_CCND1: Life Technologies and Expression Analysis (LTEA) Assay for Cyclin D1 (CCND1) using HepaRG (AID 2283451); conditions: mRNA level, 48 h; actives raise or lower the signal
Method in brief: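 Expression of CCND1 was quantified by qRT-PCR on Fluidigm arrays using ACTB, GAPDH and POLR2A as reference genes. HepaRG cultures, plated 48 h beforehand, were dosed for 48 h at up to 100 uM (half-log, 8 points) in 0.5% DMSO.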

[5] = read-out: catalase (CAT), CAT (gene 847); test: LTEA_HepaRG_CAT: Life Technologies and Expression Analysis (LTEA) Assay for catalase (CAT) using HepaRG (AID 2283452); conditions: mRNA level, 48 h; actives raise or lower the signal
Method in brief: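 HepaRG cells in serum-free induction medium, 0.5% DMSO vehicle, exposed 48 h in duplicate over 8 half-log concentrations from 100 uM. CAT mRNA measured by qRT-PCR, normalized to ACTB, GAPDH, POLR2A; bidirectional fit versus DMSO.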

[6] = read-out: flavin-containing dimethylaniline monooxygenases 3 (FMO3), FMO3 (gene 2328); test: LTEA_HepaRG_FMO3: Life Technologies and Expression Analysis (LTEA) Assay for flavin-containing dimethylaniline monooxygenases 3 (FMO3) using HepaRG (AID 2283453); conditions: mRNA level, 48 h; actives raise or lower the signal
Method in brief: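 Eight-point concentration-response in serum-free HepaRG cultures (top 100 uM, 0.5% DMSO, 48 h). Read-out: FMO3 mRNA level normalized to three endogenous control genes, fitted bidirectionally versus vehicle.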

[7] = read-out: Cytochrome P450 (CYP1A1), CYP1A1 (gene 1543); test: LTEA_HepaRG_CYP1A1: Life Technologies and Expression Analysis (LTEA) Assay for Cytochrome P450 (CYP1A1) using HepaRG (AID 2283454); conditions: mRNA level, 48 h; actives raise or lower the signal
Method in brief: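 CYP1A1 transcript levels measured by Fluidigm qRT-PCR against three housekeeping genes, 48 h after chemical dosing of human HepaRG cells (highest concentration 100 uM, half-log steps, 0.5% DMSO vehicle). Gain or loss of signal fitted relative to DMSO.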

[8] = read-out: CFLAR gene, CFLAR (gene 8837); test: LTEA_HepaRG_CFLAR: Life Technologies and Expression Analysis (LTEA) Assay for CFLAR gene using HepaRG (AID 2283455); conditions: mRNA level, 48 h; actives raise or lower the signal
Method in brief: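 qRT-PCR read-out (Fluidigm/TaqMan) of CFLAR mRNA, normalized to three housekeeping genes, in differentiated human HepaRG cells after 48 h chemical exposure; 8-point half-log series from 100 uM in 0.5% DMSO; bidirectional curve fitting versus DMSO.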

[9] = read-out: Forkhead box O1 (FOXO1), FOXO1 (gene 2308); test: LTEA_HepaRG_FOXO1: Life Technologies and Expression Analysis (LTEA) Assay for Forkhead box O1 (FOXO1) using HepaRG (AID 2283456); conditions: mRNA level, 48 h; actives raise or lower the signal
Method in brief: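 HepaRG, 48 h exposure, 8-pt half-log series from 100 uM in 0.5% DMSO, duplicates; Fluidigm qRT-PCR mRNA, housekeeping-normalised; bidirectional fit vs DMSO baseline.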

[10] = read-out: growth arrest and DNA damage 45 (GADD45A), GADD45A (gene 1647); test: LTEA_HepaRG_GADD45A: Life Technologies and Expression Analysis (LTEA) Assay for growth arrest and DNA damage 45 (GADD45A) using HepaRG (AID 2283458); conditions: mRNA level, 48 h; actives raise or lower the signal
Method in brief: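 Eight-point concentration-response in HepaRG cells: 48 h chemical exposure, 0.5% DMSO vehicle, top dose 100 uM. Normalized qRT-PCR mRNA readout with bidirectional fitting relative to DMSO.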

Nc1cc([N+](=O)[O-])ccc1Cl
outcome [1]: inactive

C=CC(C)(C)O
outcome [1]: inactive

O=C(O)c1ccc([N+](=O)[O-])cc1
outcome [2]: inactive
outcome [3]: inactive
outcome [4]: inactive
outcome [5]: inactive
outcome [6]: inactive
outcome [7]: inactive
outcome [8]: inactive
outcome [9]: inactive
outcome [10]: inactive

O=C(O)C[C@H](O)C[C@H](O)/C=C/c1c(C2CC2)nc2ccccc2c1-c1ccc(F)cc1
AC50 [1]: 87.1 nM (active)

CC1(C)[C@H](C(=O)OCc2cccc(Oc3ccccc3)c2)[C@@H]1C=C(Cl)Cl
outcome [1]: inactive

O=c1cc(-c2ccccc2)oc2cc(O)cc(O)c12
AC50 [1]: 5610 nM (active)

COc1cc2ncnc(Nc3cccc(Cl)c3)c2cc1OC
outcome [1]: inactive
